hcDAF12 agonist: activates DAF-12 receptor from parasite H. contortus | HEK293 hcDAF-12 lit1-tk-luc reporter, luminescence; 0% DMSO, 100% Δ7-dafachronic acid | activation, % at 6.8 µM | 1.4% of 370,000 active;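 active means activation above the mean of all tested compounds plus 3 SD, cut at about 5.5% in these data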;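 further: 100% = response to 3 µM Δ7-dafachronic acid high control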
DAX1 inh-1: inhibits human nuclear receptor DAX1 | P51843 | HEK293 Gal4-DAX1 luciferase reporter, luminescence | inhibition, % at 6.75 µM | 0.99% of 340,000 active | AID 504766;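 active means inhibition above the mean over all tested compounds plus 3 SD, cut at about 4.2% in these data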;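 further: 0% = DAX1-transfected cells with DMSO and 100% = empty-vector control cells with DMSO; inhibition shows as a rise in luminescence from relieved DAX1 repression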
Target sequence (P51843 207-470 limits assumed): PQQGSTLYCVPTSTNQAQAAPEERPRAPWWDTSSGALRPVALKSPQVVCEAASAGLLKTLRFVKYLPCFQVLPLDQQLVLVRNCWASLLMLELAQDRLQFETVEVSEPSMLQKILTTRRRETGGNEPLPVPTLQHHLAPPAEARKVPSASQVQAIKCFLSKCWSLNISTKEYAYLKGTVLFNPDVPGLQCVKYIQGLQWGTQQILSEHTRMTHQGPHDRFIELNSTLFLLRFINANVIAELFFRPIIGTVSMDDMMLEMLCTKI
hgDAF-12 ag: hgDAF-12 agonism, primary luciferase screen; HEK293 GAL4-hgDAF12 UAS-luciferase reporter, agonist luminescence; normalized to butyrate control; activation, % at 6.8 µM; 1.8% of 370,000 active; AID 687014;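 active means activation above a cutoff set at the mean of all screened compounds plus 3 SD, cut at about 10% in these data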;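 further: 0% = DMSO wells and 100% = sodium butyrate wells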
SMARCA2 activ: increases SMARCA2 function in MMTV reporter cells. MG213 cells, MMTV-luciferase reporter, dexamethasone, overnight. activation, % at 9.1 µM. 1% of 370,000 active. AID 652017; in the data active means activation above about 7.8%;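 further: 0% = vehicle wells and 100% = reference activator wells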
ssDAF-12 act: activates DAF-12 receptor from parasite S. stercoralis | HEK293 ssDAF-12/GRIP1 lit1-tk-luc reporter, luminescence; % of 3 µM dafachronic acid response | activation, % at 6.8 µM | 1% of 370,000 active | AID 652126;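 active means activation above the mean over all tested compounds plus 3 SD, cut at about 0.9% in these data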;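 further: 0% = DMSO-only wells and 100% = 3 µM delta7-dafachronic acid wells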
DAX1 inh-2: inhibitors of DAX1 repression of SF-1 activated StAR promoter; HEK293T StAR-luciferase reporter, SF-1/DAX-1 repression relief; inhibition, % at 6.8 µM; 1.1% of 370,000 active;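 active means inhibition above the mean over all tested compounds plus 3 SD, cut at about 3.6% in these data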;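 further: 0% = DAX-1 cells with DMSO and 100% = cells lacking DAX-1 with DMSO; higher inhibition means more luminescence from relief of DAX-1 repression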
DAX1 conf: NR0B1 (human) inhibition, confirmation; shares compounds with DAX1 inh-2; HEK293T StAR-promoter luciferase reporter, SF-1/DAX-1 repression; inhibition, % at 6.8 µM; 87% of 2,400 active; AID 652134;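 active means inhibition above the average of every tested compound plus 3 SD, cut at about 3.8% in these data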;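 further: 0% = DAX-1 cells with DMSO and 100% = no DAX-1 control cells with DMSO; active compounds raise luminescence by relieving repression of the StAR reporter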
SF1 mutant ctr: nonselective inhibitor or artifact in SF-1 mutant DAX1 counter-screen | shares compounds with DAX1 inh-2 | HEK293 StAR-luciferase, SF-1 AF2 mutant, luminescence | inhibition, % at 6.8 µM | 78% of 2,400 active;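 active means inhibition above the mean of all tested compounds plus 3 SD, cut at about 3% in these data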;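 further: 0% = DAX-1 transfected cells with DMSO and 100% = cells without DAX-1 with DMSO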
SMARCA2 act conf: SMARCA2 activation, confirmation screen; shares compounds with SMARCA2 activ; MG213 cells, MMTV-luciferase with dexamethasone, luminescence, overnight; MG213 cells expressing E1A, Rb sequestered; DMSO wells 0%, reference activator 100%; activation, % at 9.1 µM; 30% of 3,500 active;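 active means activation above its plate's cutoff, the mean activation of tested wells plus 3 SD, cut at about 7.9% in these data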
GAL4-VP16 Luc: activates GAL4-VP16 luciferase, flagging SMARCA2 activator hits; shares compounds with SMARCA2 activ; HEK293 GAL4-VP16 pG5luc reporter, luciferase luminescence; scaled: DMSO wells 0%, SAHA wells 100%; 41% of 3,500 active; AID 686939; activation, % at 9.1 µM;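 active means activation above the solvent-only control well mean plus 3 SD, averaged across control plates, cut at about 5.2% in these data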
LXRb hcDAF ctr: activates human LXR-beta, counter-screen for hcDAF-12 agonists. 3,400 tested, under 10 active. activation, % at 6.8 µM. HEK293 Gal4-LXR tk-luc reporter, luminescence, 24 h; normalized: DMSO 0%, positive control 100%. shares compounds with hcDAF12 agonist;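 active means mean percent activation of the reporter above a cutoff set as the average over tested compounds plus their standard deviation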
Target sequence (P55055 whole entry, looked up, the tested form may be a part): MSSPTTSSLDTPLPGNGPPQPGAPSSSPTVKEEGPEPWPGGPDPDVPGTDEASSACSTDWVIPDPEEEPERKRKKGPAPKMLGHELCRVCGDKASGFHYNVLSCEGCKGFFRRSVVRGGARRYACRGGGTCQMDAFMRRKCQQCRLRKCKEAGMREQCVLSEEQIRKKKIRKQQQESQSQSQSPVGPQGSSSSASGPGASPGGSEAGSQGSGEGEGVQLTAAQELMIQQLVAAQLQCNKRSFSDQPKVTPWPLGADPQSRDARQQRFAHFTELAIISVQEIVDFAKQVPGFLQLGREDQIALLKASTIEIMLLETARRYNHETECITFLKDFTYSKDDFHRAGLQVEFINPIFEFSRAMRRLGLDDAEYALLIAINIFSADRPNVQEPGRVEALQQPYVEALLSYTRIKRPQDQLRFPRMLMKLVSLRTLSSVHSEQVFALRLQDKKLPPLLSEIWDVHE
hcDAF12 ag: hcDAF-12 agonism, confirmation assay; shares compounds with hcDAF12 agonist; HEK293 hcDAF-12 lit1-tk-luc reporter, luminescence; % of Δ7-dafachronic acid response; activation, % at 6.8 µM; 61% of 3,400 active;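 active means mean activation across triplicate tests above the threshold derived from the earlier primary screen, cut at about 5.5% in these data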;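 further: 0% = DMSO only wells and 100% = 3 µM Δ7-dafachronic acid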
hgDAF12 ag: hgDAF-12 agonism, confirmation assay; shares compounds with hgDAF-12 ag; activation, % at 6.8 µM; HEK293 GAL4-hgDAF12 luciferase reporter, agonist mode; percent of butyrate response; AID 743050; 80% of 3,300 active;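 active means mean activation over triplicate wells above the hit cutoff derived from the earlier primary screen, cut at about 11% in these data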;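 further: 0% = DMSO low control and 100% = 2 mM sodium butyrate high control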
LXR ag 2: LXR-beta agonism as DAF-12 counter-screen; shares compounds with hgDAF-12 ag; HEK293 Gal4-LXR luciferase reporter, 24 h; activation, % at 6.8 µM; 3,300 tested, under 10 active; AID 743051;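 active means mean activation of the triplicate above a set limit carried over from the primary screen, none filed active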
* marks the source's active call; other numbers are inactive results; nt = no result given. Shown are actives, neighbours in structure and some others; about 4.8% of the full set was active somewhere.

SMILES | hcDAF12 agonist | DAX1 inh-1 | hgDAF-12 ag | SMARCA2 activ | ssDAF-12 act | DAX1 inh-2 | DAX1 conf | SF1 mutant ctr | hgDAF12 ag | LXR ag 2 | others
O=C1Nc2ccccc2N(C(=O)c2ccc3ccccc3c2)C1c1nc2ccccc2[nH]1 (centres undefined) | 6.7* | nt | 26.6* | 5.1 | 1.8* | 12.9* | 3.3 | 2.9* | 10.1 | 0.5 | LXRb hcDAF ctr=0.1;hcDAF12 ag=1.1
CCCCNC(=O)C1(NC(=O)Nc2ccc(C)cc2)CCCCC1 | -0.2 | nt | -1.6 | 3.5 | -1.2 | 0.3 | nt | nt | nt | nt
CCN(CC(=O)Nc1ccc(NC(C)=O)cc1)C(=O)c1cccc2ccccc12 | -0.9 | 1.1 | 0.8 | -2.1 | -1.6 | -1.1 | nt | nt | nt | nt
O=c1c2ccccc2oc2c1oc1ccccc12 | 4.8 | 2.6 | 15.2* | 14.2* | 0.1 | 6.6* | 7.3* | 6.5* | 12.9* | 0.4 | SMARCA2 act conf=5.1;GAL4-VP16 Luc=9.0*
COC(=O)C(CCCN1C(=O)c2ccccc2C1=O)(NC(C)=O)c1nn[nH]n1 (centres undefined) | -0.7 | 0.5 | -1.4 | 0.9 | -0.7 | 0.5 | nt | nt | nt | nt
CN(C)c1ccc(/C=N\NC(=O)c2csnn2)cc1 | 6.5* | 0.5 | 16.6* | 8.4* | 1.3* | 5.0* | 11.7* | 6.1* | 19.5* | 0.9 | SMARCA2 act conf=14.7*;GAL4-VP16 Luc=10.2*
Cc1cccc(OCCCn2c(=O)sc3ccccc32)c1 | 2.1 | -0.1 | 5.7 | 0.3 | -0.4 | 0.2 | nt | nt | nt | nt
O=C(COC(=O)c1cncc(Br)c1)NCc1ccc2c(c1)OCO2 | -2.4 | 1.3 | -1.0 | 4.5 | -1.5 | 0.3 | nt | nt | nt | nt
Cc1ccccc1OCC(=O)N(Cc1ccco1)c1c(N)n(Cc2ccccc2)c(=O)[nH]c1=O | -0.3 | -0.2 | -0.8 | 5.1 | -1.2 | -0.5 | nt | nt | nt | nt
N#Cc1ccccc1OCC(=O)Nc1ccc2c(c1)OCO2 | 1.9 | 3.7 | 20.3* | 9.0* | 0.5 | 5.9* | 6.5* | 4.0* | 13.3* | 0.5 | SMARCA2 act conf=17.6*;GAL4-VP16 Luc=7.6*
COc1ccc(CNC(=O)C2CC(c3ccccc3[N+](=O)[O-])=NO2)cc1 (centres undefined) | 0.9 | 1.8 | 1.8 | 2.1 | -0.9 | 0.0 | nt | nt | nt | nt
O=C(Nc1n[nH]c(=S)s1)c1ccc2ccccc2c1 | 3.5 | 1.3 | 13.8* | 6.3 | 0.4 | 16.1* | 13.2* | 6.3* | 13.3* | 0.6
C[C@H](NC(=O)c1nc[nH]c1C(=O)N(C)CCO)c1ccccc1 | -2.5 | nt | -2.1 | -2.3 | -0.5 | -1.1 | nt | nt | nt | nt
Cc1ccnc(NC(=O)c2ccc3c(c2)OCO3)c1 | 6.3* | -1.4 | 18.2* | 6.8 | -0.8 | 4.9* | 7.0* | 3.7* | 11.0* | 0.7
O=C(NCCCN1CCOCC1)c1cc(S(=O)(=O)N2CCCCC2)ccc1Cl | -1.2 | -0.3 | 0.6 | -1.9 | -1.6 | -0.4 | nt | nt | nt | nt
Cn1ccc2c(N3c4ccccc4CCc4ccccc43)cc3c(c21)C1CCC3O1 (centres undefined) | 0.8 | nt | -3.8 | -3.0 | -1.3 | -0.5 | nt | nt | nt | nt
C(=NOCc1ccccc1)c1ccccn1 | 1.8 | 2.6 | 16.7* | 1.9 | -0.3 | 6.0* | 6.1* | 2.9* | 14.5* | 0.6
O=C(NN=Cc1ccc2c(c1)CCN2)c1cccs1 | 9.8* | 5.6* | 22.3* | 1.4 | 1.5* | 6.7* | 17.2* | 7.0* | 25.6* | 1.1 | LXRb hcDAF ctr=1.5;hcDAF12 ag=5.6*
O=C(Nc1ncccc1O)c1ccc2c(c1)OCO2 | 3.8 | 4.1 | 36.8* | 3.0 | -0.1 | 16.6* | 27.1* | 13.9* | 39.1* | 0.4
Cc1ccnc(NC(=O)c2oc3ccccc3c2C)c1 | 19.9* | -0.1 | 22.1* | 4.3 | 3.0* | 10.5* | 9.2* | 3.7* | 19.6* | 1.4 | LXRb hcDAF ctr=1.7;hcDAF12 ag=15.1*
O=C(CCCc1ccccn1)c1cccc2ccccc12 | 11.6* | 1.9 | 15.0* | -0.1 | 1.1* | 5.6* | 12.8* | 5.7* | 15.0* | 0.7 | LXRb hcDAF ctr=1.4;hcDAF12 ag=9.6*
O=C(CCc1ccccc1)N[C@H]1[C@@H](OC(=O)c2cccnc2)CCC[C@]12C(=O)N(Cc1ccccc1)c1ccccc12 | -0.1 | nt | -2.9 | -0.1 | -0.7 | 0.8 | nt | nt | nt | nt
CC(=O)N1CCN(S(=O)(=O)c2cccc(C(=O)Nc3ccccc3N3CCCC3)c2)CC1 | -0.4 | 0.0 | 1.6 | 1.4 | -0.9 | 0.7 | nt | nt | nt | nt
CCc1cc(C(=O)Nc2ncccc2O)sc1C | 6.4* | -1.3 | 20.0* | 3.2 | 0.6 | 20.2* | 21.4* | 9.0* | 24.6* | 0.8
COc1ccc(-c2coc3cc(OC)ccc3c2=O)cc1 | 5.2 | 4.0 | 19.3* | 5.9 | -0.3 | 5.8* | 11.9* | 7.0* | 12.8* | 0.9
CSc1ccccc1C(=O)C1CCCN(S(=O)(=O)c2c(C)noc2C)C1 (centres undefined) | -1.7 | -1.9 | -1.2 | 0.3 | -1.1 | -0.5 | nt | nt | nt | nt
CCOc1ccc2oc(C(=O)Nc3cc(C)ccn3)c(C)c2c1 | 2.7 | 2.5 | 13.6* | 1.0 | 0.0 | 13.1* | 11.0* | 5.0* | 17.2* | 0.9
Cc1c(NC(=S)NC(=O)c2sc3ccccc3c2Cl)cccc1C(=O)O | 2.7 | -0.6 | 17.9* | 2.8 | 0.2 | 5.9* | 9.6* | 6.8* | 15.7* | 0.5
c1ccc2nc3c(nc2c1)[nH]c1ccccc13 | 7.0* | 3.2 | 18.3* | 7.1 | 1.7* | 4.6* | 13.7* | 7.6* | 17.3* | 0.7 | LXRb hcDAF ctr=1.9;hcDAF12 ag=10.7*

Screening results deposited in PubChem BioAssay by The Scripps Research Institute Molecular Screening Center.
